We go through 2 molecules from PubChem BioAssay AID463116 (University of Pittsburgh Molecular Library Screening Center, 2010).

Structures are written as SMILES. The campaign covered roughly 1,000 compounds. About 710 (71%) were called active. Not shown: some 7% with an inconclusive outcome.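 Rule for the calls: active = inhibition of receptor movement into the nucleus at or above a set limit in both runs, with normal cell brightness and cell count; inconclusive = limit reached in only one run, brightness and count normal; inactive = the rest.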 The set was probably picked from earlier hits. These entries were drawn from the full list.

This test is described as follows: blockers of dexamethasone-driven GR-EGFP nuclear import – imaging, high-content imaging, GR-EGFP cells, confirmation (AID 463116).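 For inhibition: dexamethasone at 1 µM final in well for 30 min; nuclear minus cytoplasmic GR-EGFP mean intensity difference in channel 2.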 Conditions: 3617.4 GR-EGFP nuclear translocation imaging, dexamethasone-induced, at 20 µM; inhibition: stronger effect = higher value; z-score: measured here: cell count per field.
As for `COc1cccc(N2C(=O)NC(=O)/C(=C\c3ccc([N+](=O)[O-])s3)C2=O)c1`, the inhibition is 81.3% (active) and the z-score amounted to 0.0253.
On to `O=C1NC(=O)N(c2ccccc2)C(=O)/C1=C/c1ccc([N+](=O)[O-])s1`, for which the inhibition is 81.8% (active) and the z-score was determined as 0.0604.
